# Reference: PubChem BioAssay AID1030 (National Center for Advancing Translational Sciences (NCATS), 2008)
# Hit rate of the full screen: of about 220,000 compounds, about 16,000 (7.3%) were called active. Where a call stands in place of a potency, no number is given. Inconclusive results (about 25%) are left out. The sample holds actives, similar compounds and a random draw of the others, so the mix is not that of the screen. Values without a mark were called inactive. The call rests on the fitted dose curve; in most records, active means well fitted inhibition curve with a large enough effect (not every such curve was filed as active); inconclusive means small, poorly fitted or top-dose-only effect, or another doubt; inactive means no such curve, though single readings can be large or run the other way.
# Target: Aldehyde dehydrogenase 1A1 (Homo sapiens) (UniProt P00352)
# Sequence (P00352 whole entry, looked up): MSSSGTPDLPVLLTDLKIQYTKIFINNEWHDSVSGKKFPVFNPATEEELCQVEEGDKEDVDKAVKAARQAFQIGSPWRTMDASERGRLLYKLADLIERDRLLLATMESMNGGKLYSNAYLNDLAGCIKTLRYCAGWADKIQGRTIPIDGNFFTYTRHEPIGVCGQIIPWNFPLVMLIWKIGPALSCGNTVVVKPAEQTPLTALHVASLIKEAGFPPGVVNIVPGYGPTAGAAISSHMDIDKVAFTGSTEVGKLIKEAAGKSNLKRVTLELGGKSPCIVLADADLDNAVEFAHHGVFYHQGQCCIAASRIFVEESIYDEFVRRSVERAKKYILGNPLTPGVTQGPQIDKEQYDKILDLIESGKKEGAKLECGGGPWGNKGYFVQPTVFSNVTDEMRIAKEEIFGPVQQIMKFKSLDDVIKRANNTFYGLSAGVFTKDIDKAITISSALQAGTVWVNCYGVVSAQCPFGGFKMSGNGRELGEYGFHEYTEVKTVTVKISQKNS
# Experiment: qHTS Assay for Inhibitors of Aldehyde Dehydrogenase 1 (ALDH1A1)
# Conditions: Purified ALDH1A1, NADH fluorescence, propionaldehyde substrate; series mostly up to 75.3 µM
# Potency means the concentration at half of the fitted maximal effect.
Structure (SMILES),Potency,"activity, negative = inhibition"
Cc1ccc(NC(=O)C(=O)NCC2CCN(C(=O)c3cccc([N+](=O)[O-])c3)CC2)cc1,inactive,
CCN(CCCNC(=O)CCn1c(=O)[nH]c2ccsc2c1=O)c1ccccc1,inactive,
COC(=O)C1=C(C(=O)OC)[C@@H]2N(C)c3ccccc3[C@@]23C[C@@H](C(=O)OC)N(S(=O)(=O)c2cccs2)C3=N1,,0.268% [at 13.5 µM]
COc1cccc(Oc2ccc(N)cc2)c1,inactive,
CCOc1ccc(NS(=O)(=O)c2cc(C)c(C)cc2C)cc1,7.94 µM (active),
CSc1ccccc1C(=O)NCc1ccccc1,inactive,
CC(C)c1nc2sc3c(c2c(=O)n1N)CC(C)(C)OC3,inactive,
O=C(Cn1ncc(N2CCCC2)c(Br)c1=O)c1ccc(Cl)cc1,inactive,
Cc1cc(Cl)ccc1NC(=S)NCCCN1CCCC1=O,inactive,
COC(=O)c1ccc(NC(=O)Nc2ccc(C)cc2)cc1,inactive,
COc1ccc(-n2c(SCC(=O)OC(C)C)nnc2-c2ccccn2)cc1,inactive,
N#Cc1ncc(C(F)(F)F)cc1Oc1cccnc1,inactive,
COc1ccc(CC(=O)NCc2nnc(SCC(=O)Nc3nccs3)n2C)cc1,inactive,
O=C1CC(Sc2ncn[nH]2)C(=O)N1c1ccccc1 (stereo not given),1.12 µM (active),
Cc1ccc(N2C(=O)C(NC(=O)c3c(F)cccc3F)(C(F)(F)F)C3=C2CC(C)(C)CC3=O)cc1 (stereo not given),inactive,
Clc1ccccc1CSc1nnc(-c2ccco2)c(-c2ccco2)n1,10 µM (active),
COc1ccc(-c2nc(CS(=O)CC(=O)N3CCc4ccccc4C3)c(C)o2)cc1 (stereo not given),25.1 µM (active),
Clc1ccc(CSc2nnc3c(n2)[nH]c2ccccc23)cc1,inactive,
COC(=O)c1ccc(-n2cnc3ccccc32)nc1,inactive,
CCCCn1c(SCC(=O)NCCc2ccc(OC)c(OC)c2)nc2c1c(=O)n(C)c(=O)n2C,inactive,
COc1ccc(NC(=O)c2ccccc2[N+](=O)[O-])cc1OC,inactive,
COc1cc(/C=N\NC(=O)C2C(=O)NCC2c2ccccc2)cc(OC)c1O (stereo not given),inactive,
C=C(C)C1CC=C(C)/C(=N/NC(=O)CCCNc2cccc(C)c2)C1 (stereo not given),inactive,

Structure (SMILES),Potency,"activity, negative = inhibition"
Cc1c(C(=O)Nc2cccc(Cl)c2)cn2c(nc3ccccc32)c1C#N,inactive,
COc1cc(C(=O)N[C@@H](C)C(=O)NCc2ccco2)cc(OC)c1OC,inactive,
CC(C)(C)n1nnnc1C(c1cccs1)N(Cc1cccnc1)CC1CCCO1 (stereo not given),inactive,
O=C(NC1CCCCC1)c1cc([N+](=O)[O-])ccc1N1CCOCC1,inactive,
O=C1C(=O)N(c2ccccc2)c2ccccc21,6.31 µM (active),
NC(=O)c1ccc(N2CCOCC2)nc1,inactive,
COc1cc(C2C(N3C(=O)c4ccccc4C3=O)C(=O)N2c2ccc(C)c(C)c2)cc(OC)c1OC (stereo not given),inactive,
CCCCC(C(=O)OCC(=O)c1ccc(OC)cc1)N1C(=O)c2ccccc2C1=O (stereo not given),inactive,
Cc1cccc(N2CCN(C(c3ccccc3)c3nnnn3CC3CCCO3)CC2)c1C (stereo not given),inactive,
O=C(CSc1nc2ccccc2[nH]1)N/N=C/C=C\c1ccccc1[N+](=O)[O-],5.01 µM (active),
CCN(CC)CCN1C(=O)C(=O)/C(=C(/O)c2ccc(OC)c(OC)c2)C1c1ccccn1 (stereo not given),28.2 µM (active),
Cc1cnc(NC(=O)CSc2nnc(-c3ccc(Cl)cc3Cl)n2N)s1,20 µM (active),
Nc1ccc(SCCN2C(=O)c3ccccc3C2=O)cc1,inactive,
CCOC(=O)NCc1ccc2c(c1)OCO2,inactive,
COc1ccc2nc(Nc3nc(-c4ccncc4)cs3)sc2c1,inactive,
O=C(COC(=O)c1ccc(O)cc1)Nc1nccs1,inactive,
CCn1c(CNC(=O)c2ccc(OC)c(OC)c2)nnc1SCC(=O)Nc1ccccc1,inactive,
O=S(=O)(NCCSc1ccccn1)c1ccc(Cl)cc1,inactive,
CN(C)c1nc(N)nc(CSc2ccccn2)n1,inactive,
COc1cccc2c1OCC(CN1CCN(C3CCCCC3)C(CCO)C1)=C2 (stereo not given),inactive,
O=C(CCCn1c(=O)c2sccc2n(CC(=O)NCC2CCCO2)c1=O)NCc1ccco1 (stereo not given),inactive,
COC(=O)C(NS(=O)(=O)c1ccc(F)cc1)c1ccccc1 (stereo not given),inactive,
CCCn1nc(Oc2nc(NC(C)C)nc(N(C)C)n2)ccc1=O,inactive,

Structure (SMILES),Potency,"activity, negative = inhibition"
Cc1cccc(N2CCN(C(=O)c3ccccc3NC(=O)C3CCCCC3C(=O)O)CC2)c1 (stereo not given),inactive,
O=C(NNS(=O)(=O)c1ccc(F)cc1)c1cnccn1,inactive,
CCc1nc2oc3ccccc3c(=O)c2c(=O)n1Cc1ccc(OC)cc1,inactive,
CCn1cc(C(=O)N2CCN(Cc3ccc4c(c3)OCO4)CC2)c2cc(OC)c(OC)cc2c1=O,2.24 µM (active),
O=C(N/N=C/c1ccc(OCc2ccccc2)cc1)c1ccc(O)cc1,inactive,
COc1ccc(C(=O)N/N=c2\oc3ccccc3cc2C(N)=O)cc1,inactive,
O=C(Nc1ccccc1N1CCOCC1)c1csc2c1CCCC2,inactive,
COc1ccc(C(C[N+](=O)[O-])n2nc(C)cc2C)cc1 (stereo not given),10 µM (active),
CCC1(CC)NC(=O)N(CC(=O)OCC(=O)NC(=O)c2ccccc2)C1=O,inactive,
CCCn1nnc2sc3c(c2c1=O)CCC(C)C3 (stereo not given),6.31 µM (active),
CC1=C(/C=C/C(C)=C/C=C/C(C)=C/C=C/C=C(C)/C=C/C=C(C)/C=C/C(=O)[C@]2(C)C[C@@H](O)CC2(C)C)C(C)(C)C[C@H](O)C1,inactive,
Cc1ccccc1C1=N/C(=C/c2cccnc2)C(=O)O1,inactive,
O=C(Cn1nnc(-c2ccccc2)n1)NCc1ccc2c(c1)OCO2,inactive,
COc1cc(CNC2CCCCC2)c(Br)cc1OC1CCCC1,inactive,
O=C(Nc1ccncc1)c1cc2ccccc2o1,inactive,
COc1ccc(CCNC(=O)C(Sc2ccccn2)c2ccccc2)cc1OC (stereo not given),inactive,
CN1C=CC=C/C1=C1\SC(=S)N(Cc2ccccc2)C1=O,12.6 µM (active),
CSc1nc2nc(-c3cccc(C(F)(F)F)c3)ccn2n1,inactive,
O=C(CCl)N(Cc1cccc([N+](=O)[O-])c1)c1cccc(Cl)c1,0.158 µM (active),
CCn1cc(C(=O)N2CCN(C3CCCCC3)CC2)c2cc(OC)c(OC)cc2c1=O,inactive,
O=C(c1ccco1)N1CCN(c2cccc(Cl)c2)CC1,inactive,
O=[N+]([O-])c1c(NCCO)cc(Sc2nc3ccccc3s2)c2nonc12,8.91 µM (active),
CCOC(=O)C1=NO[C@@]2(C=C(Br)C(=O)[C@H]3O[C@H]32)C1,inactive,

Structure (SMILES),Potency,"activity, negative = inhibition"
Cc1cnc(C(=O)OCC(=O)N2CCc3ccccc32)cn1,3.16 µM (active),
CC1=NCCN1S(=O)(=O)c1cccc([N+](=O)[O-])c1,inactive,
Oc1ccccc1CNCc1ccccc1O,,-6.72% [at 13.5 µM]
O=C1OC(/C=C/c2ccccc2)=NC/1=C/c1ccco1,11.2 µM (active),
COc1c(C)cc(C(=O)C2CCCN(S(=O)(=O)c3c(C)noc3C)C2)cc1C (stereo not given),inactive,
COc1ccc(N2CCN(C(=O)CSc3nc4cc(OC)c(OC)cc4cc3C#N)CC2)cc1,14.1 µM (active),
O=C(COC(=O)c1ccccc1F)Nc1cc(S(=O)(=O)N2CCOCC2)ccc1N1CCCC1,inactive,
COC(=O)CCCC1=CC2=CC(=O)C(C)(OC(=O)c3cccs3)C(=O)C2=CN1CC(C)C (stereo not given),,-2.57% [at 13.5 µM]
Nc1ccc(Oc2ccc(Cl)cc2)cc1,inactive,
C/C(=N\N1CCN(Cc2ccc(C)cc2)CC1)c1ccco1,inactive,
O=c1[nH]c(SCc2ccccc2)nnc1-c1ccccc1,inactive,
O=C(CN1CCN(Cc2ccc(F)cc2Cl)C1=O)NCc1cccs1,inactive,
COc1cc(/C=C/CO)cc(OC)c1O[C@@H]1O[C@H](CO)[C@@H](O)[C@H](O)[C@H]1O,inactive,
O=C(NNS(=O)(=O)c1ccccc1C(F)(F)F)c1cc2ncc(C(F)(F)F)cc2s1,inactive,
C=CCN1c2ccccc2[C@]23C[C@@H](C(=O)OC)N(S(=O)(=O)c4ccc([N+](=O)[O-])cc4)C2=NC(C(=O)OC)=C(C(=O)OC)[C@H]13,,-3.11% [at 13.5 µM]
CN(C)c1ccc(C=NCCc2ccc(S(N)(=O)=O)cc2)cc1,0.708 µM (active),
COC(=O)C(CC(=O)Nc1cc(C)ccc1C)Nc1ccccc1OC (stereo not given),inactive,
Nc1cc(=O)nc(SCc2ccccc2)n1Cc1ccco1,inactive,
C/C(=N\NC(=O)C(N)=O)c1ccc2c(c1)OCCO2,inactive,
Cc1ccc(C(=O)N2CCCCCC2)cc1Br,inactive,
CC(=O)Oc1ccccc1C1=NN(C(C)=O)C(c2ccccc2)C1 (stereo not given),inactive,
CN1CCCN(C(=O)C2CCCCC2)CC1,inactive,
O=C(NCc1cccs1)c1cc(-c2ccccn2)nc2ccc(Br)cc12,inactive,

Structure (SMILES),Potency,"activity, negative = inhibition"
O=C(Nc1ccc(F)cc1)N1CCN(c2ccc(F)cc2)CC1,inactive,
CCOc1cc(N2CCOCC2)c(OCC)cc1NC(=O)C1=NN(c2cccc(C)c2)C(=O)CC1,inactive,
O=[N+]([O-])c1cc(S(=O)(=O)CCCN2CCOCC2)ccc1F,inactive,
Cc1nc(-c2ccccc2)sc1C(=O)/C=C/c1ccccc1,3.55 µM (active),
CC(=O)NC(CC(=O)O)c1ccc(F)cc1 (stereo not given),inactive,
CCOC(=O)CSC1=C(C#N)C(c2sccc2C)CC(=O)N1 (stereo not given),inactive,
COCCN(C(=O)c1ccccc1F)c1c(N)n(Cc2ccccc2)c(=O)[nH]c1=O,inactive,
O=C(c1ccccc1)c1ccc2nc(N3CCCCC3)c3nncn3c2c1,12.6 µM (active),
COc1ccc(NC(=S)Nc2ccccc2Cl)cn1,inactive,
O=C(NCCc1ccco1)c1nn(Cc2ccccc2)c(=O)c2ccccc12,17.8 µM (active),
Cc1ccc(C(=O)NNC(=O)c2cccs2)cc1,inactive,
CCc1ccc(/C=C2\SC(N3CCOCC3)=NC2=O)cc1,inactive,
Cc1cc(-c2nnc(CCC(=O)NC(c3ccccc3)c3ccccc3)o2)no1,inactive,
CN(CCOc1ccc(Br)cc1)CC(=O)Nc1cccc(S(=O)(=O)NC2=NCCC2)c1,inactive,
CCOc1cc(/C=C2/N=C(c3ccc(C(C)(C)C)cc3)OC2=O)cc(Cl)c1OS(C)(=O)=O,22.4 µM (active),
COCC(C)NC(=O)c1ccc(Cl)c(Cl)c1 (stereo not given),inactive,
Cc1cccc(OCC(=O)NC(=S)Nc2ccccc2N2CCOCC2)c1,inactive,
Cc1ccc(N(C(=O)Cc2cccs2)C2C=CS(=O)(=O)C2)cc1Cl (stereo not given),inactive,
O=[N+]([O-])c1ccc(N/N=C/c2ccccc2)cc1,14.1 µM (active),
COC(=O)CC1c2ccccc2C(Cc2ccc(OC)cc2)=C(C)N1C(=O)OC (stereo not given),,-1.14% [at 13.5 µM]
COCCCNC(=S)NC(=O)c1ccc([N+](=O)[O-])cc1,20 µM (active),
CCOn1c(=O)c(=O)n(O)c2ccccc21,inactive,
Cc1ccc(-n2c(Cc3cccs3)nnc2SCC(=O)OC(C)C)cc1,5.62 µM (active),
